Measured potencies and affinities stand elsewhere. A number with no mark means an inactive call.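 The calls were made as follows: active = cell killing with a fitted half-effect concentration at or below twice the top valid dose; inconclusive = flat curve with 30 to 70 percent drop, or poor fit; inactive = the rest.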

The assay in a line: HEK293T cell cytotoxicity, dose response, cytotoxicity control, ATP luminescence, cherry-pick, set 6 (AID 1053126).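 Also: 0% = neutral control wells and -100% = mitoxantrone 10 µM positive control.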 To be noted: HEK293T viability, CellTiter-Glo ATP luminescence, 72 h; series mostly up to 26 µM; activity change, negative = cytotoxicity: at the top concentration. (In ATP-based viability assays light output follows the ATP content of the culture.)
Consider `CCc1ccccc1S(=O)(=O)Cc1ccc(C(=O)N2CCN(c3ccccc3OC)CC2)o1`, for which the “activity change, negative = cytotoxicity” value was -6.49%.

Consider `CN1c2ccc(Cl)cc2C(=O)NC1C1CC=CCC1` (stereo not drawn), for which the “activity change, negative = cytotoxicity” value is 5.93%.

`CCN(CC)c1ccc2c(C)c(Cl)c(=O)oc2c1`: the “activity change, negative = cytotoxicity” value was 15.3%.

For the compound `Cc1c(C(=O)NCc2ccc3c(c2)OCCO3)sc(=O)n1Cc1ccccc1F`, the “activity change, negative = cytotoxicity” value was -6.29%.

Consider `Cc1nc(CCNC(=O)Cc2ccc(Cl)cc2)cs1`, for which the “activity change, negative = cytotoxicity” value was -7.6%.

In the case of `CCN(CC)c1ccc2cc(C#N)c(=O)oc2c1`, the “activity change, negative = cytotoxicity” value is -1.21%.

Turning to `CC1(C)CC(=O)C2=C(C1)OC(N)=C(C#N)[C@@H]2c1ccccc1[N+](=O)[O-]`, the “activity change, negative = cytotoxicity” value is -7.08%.

With `COc1cccc2c(=O)c3c(cnn3C)n(C)c12`, the “activity change, negative = cytotoxicity” value was -2.97%.

With `Cc1cccn2c(=O)c3cc(C(N)=S)c(=N)n(CCCOC(C)C)c3nc12`, the “activity change, negative = cytotoxicity” value is -7.65%.

For the compound `CC(C)N1CCc2c(sc(NC(=O)Cc3ccccc3)c2C#N)C1`, the “activity change, negative = cytotoxicity” value was 49.6%.

For the compound `CCc1cccc(OC2OC(CO)C(O)C(O)C2NC(C)=O)c1` (stereo not drawn), the “activity change, negative = cytotoxicity” value is -15.4%.

Consider `CC(=O)NNc1cc(N2CCOCC2)nc(N2CCOCC2)n1`, for which the “activity change, negative = cytotoxicity” value is -6.77%.

Turning to `O=c1c2ccccc2n(CC(O)CN2CCCCC2)c2ccccc12` (stereo not drawn), the “activity change, negative = cytotoxicity” value is -7.07%.

With `C=CCn1c(=N)c(C#N)cc2c(=O)n3ccccc3nc21`, the “activity change, negative = cytotoxicity” value is -9.32%.

As to `COc1ccc(S(=O)(=O)Cc2ccc(C(=O)N3CCN(Cc4ccccc4)CC3)o2)cc1`, the “activity change, negative = cytotoxicity” value is 43.5%.

Take `CCOc1ccccc1N=c1oc2cc(O)ccc2cc1C(=O)NCC1CCCO1` (stereo not drawn): the “activity change, negative = cytotoxicity” value is -17%.

For `COc1cccc(N2CCN(C(=O)C3CCCN(S(=O)(=O)c4cnc[nH]4)C3)CC2)c1` (stereo not drawn), the “activity change, negative = cytotoxicity” value was 34.1%.

For `Cc1nc2ccccc2c2oc(C(=O)NCCCN3CCC(C)CC3)cc12`, the “activity change, negative = cytotoxicity” value is -16.4%.

For `COCc1cc(C)nc(SCC(=O)Oc2ccc(Cl)cc2)c1C#N`, the “activity change, negative = cytotoxicity” value is -8.93%.

As to `COc1ccc(Br)c(Cn2c(C)c(C(=O)NCc3ccc4c(c3)OCCO4)sc2=O)c1`, the “activity change, negative = cytotoxicity” value was -13.7%.

Regarding `O=C(NCc1ccc(F)cc1)C1CCCN1C(=O)Nc1cccc(F)c1` (stereo not drawn), the “activity change, negative = cytotoxicity” value was 1.02%.

As to `N#CC1=C(N)OC2=C(C(=O)CCC2)C1c1cc2c(cc1Br)OCO2` (stereo not drawn), the “activity change, negative = cytotoxicity” value is -8%.

Take `O=C(CCCN1C(=O)CSc2ncccc21)N1CCN(Cc2ccccc2)CC1`: the “activity change, negative = cytotoxicity” value was -10.1%.

As for `O=C1CCc2cc(S(=O)(=O)NC(Cc3ccccc3)C(=O)NCCC3=CCCCC3)ccc2N1` (stereo not drawn), the “activity change, negative = cytotoxicity” value is 8.41%.

On to `CCOC(=O)c1cc(-c2ccccc2)sc1NC(=O)CSc1nnc(N)s1`, for which the “activity change, negative = cytotoxicity” value was -2.94%.

As to `O=C(O)c1ccc(-c2ccc(/C=C3\NC(=O)N(Cc4ccc(Cl)cc4)C3=O)o2)cc1`, the “activity change, negative = cytotoxicity” value was -3.02%.

For `Cc1cccn2c(=O)c3cc(C(=O)NCC4CCCO4)c(=N)n(CC4CCCO4)c3nc12` (stereo not drawn), the “activity change, negative = cytotoxicity” value was 1.69%.

Turning to `CCn1c(=NC(=O)CSC(C)=O)sc2cc(OC)ccc21`, the “activity change, negative = cytotoxicity” value was -9.23%.

Consider `COc1cc(C(=O)OCC(C)=O)cc(NC(=O)c2ccco2)c1OC`, for which the “activity change, negative = cytotoxicity” value is 5.21%.

In the case of `Cc1cccn2c(=O)c3cc(C(=O)NCc4ccco4)c(=N)n(CCc4ccccc4)c3nc12`, the “activity change, negative = cytotoxicity” value is -5.68%.

With `[O-]/[N+](=C/c1ccccc1)c1ccccc1`, the “activity change, negative = cytotoxicity” value is -8.31%.

For `Cc1cc(C)nc(SCC(=O)Nc2ccc(S(=O)(=O)Nc3onc(C)c3C)cc2)n1`, the “activity change, negative = cytotoxicity” value is -1.79%.

On to `CCCCCCc1cc2cc(S(=O)(=O)c3ccc(C)cc3)c(=O)oc2cc1O`, for which the “activity change, negative = cytotoxicity” value is 59.9%.

On to `CCN(CC)Cc1c(O)c(Cl)cc2c(C)cc(=O)oc12`, for which the “activity change, negative = cytotoxicity” value was -0.263%.

Regarding `CCOc1ccc2nc(NCCCNS(=O)(=O)c3ccc(F)cc3)c(C#N)cc2c1`, the “activity change, negative = cytotoxicity” value is -10.3%.

`COc1ccc(NC(=O)C2CCC(CNS(=O)(=O)c3cccs3)CC2)cc1` (stereo not drawn): the “activity change, negative = cytotoxicity” value is -11.5%.

`Cc1noc(C)c1S(=O)(=O)N(CC(=O)N1CCCCCC1)c1ccc(C(C)C)cc1`: the “activity change, negative = cytotoxicity” value is -16.6%.

`COCCNC(=S)N/N=C/c1ccc(-c2ccc([N+](=O)[O-])cc2)o1`: the “activity change, negative = cytotoxicity” value was -3.43%.

(Values after PubChem BioAssay AID1053126 (Broad Institute, 2014).)
